Measurements published in PubChem BioAssay (EPA / NIEHS).
Some compounds were tested as several samples or in several runs, with calls that do not always agree. Activity calls are given as the source filed them. How the source made its calls: active means hit-call score of the fitted dose curve at least 0.9, where 1 is the maximum; inactive means score below 0.9.

Assays:
[1] = ATG_M_32_CIS: Attagene CIS-FACTORIAL HepG2 Assay for M32 Transcription Factor (Internal Marker) (AID 2282949); conditions: HepG2 Attagene cis-factorial M32 reporter, mRNA; actives raise or lower the signal;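 further: background control marker of the multiplexed CIS panel rather than a real target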
Outline: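 Internal background marker read-out: RT-PCR/capillary electrophoresis fluorescence of reporter transcripts from transiently transfected HepG2 cells after 24 h chemical exposure. Activity fitted bidirectionally relative to DMSO negative control.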

[2] = ATG_M_06_CIS: Attagene CIS-FACTORIAL HepG2 Assay for M06 Transcription Factor (Internal Marker) (AID 2282950); conditions: HepG2 Attagene CIS-FACTORIAL M06 internal marker reporter; actives raise or lower the signal
Outline: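 HepG2 liver cells, 24 h exposure. Reporter transcripts from transfected cis-element constructs quantified by RT-PCR/capillary electrophoresis fluorescence. Bidirectional curve fit against DMSO.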

[3] = molecular target: Hypoxia-inducible factor 1-alpha (Homo sapiens) (UniProt Q16665); experiment: ATG_HIF1a_CIS: Attagene CIS-FACTORIAL HepG2 Assay for human Hypoxia Inducible Factor 1 (HIF1A) (AID 2282951); conditions: HepG2 Attagene cis-factorial HIF1a reporter transcription; actives raise or lower the signal
Outline: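 HepG2 cells transiently transfected with multiplexed cis-promoter reporter units; reporter mRNA read 24 h after dosing by RT-PCR, 6-FAM primer-extension labelling, HpaI digestion and capillary electrophoresis. Bidirectional fit versus DMSO baseline.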

[4] = molecular target: Hepatocyte nuclear factor 6 (Homo sapiens) (UniProt Q9UBC0); experiment: ATG_HNF6_CIS: Attagene CIS-FACTORIAL HepG2 Assay for human Hepatocyte Nuclear Factor 6 (HNF6) (AID 2282952); conditions: HepG2 Attagene cis-factorial HNF6 reporter transcription; actives raise or lower the signal
Outline: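 Cells are HepG2 carrying transiently transfected cis-promoter reporter units. Treatment lasts 24 h, after which reporter transcripts are reverse-transcribed, amplified, FAM-labelled and sized by capillary electrophoresis. DMSO serves as baseline.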

[5] = molecular target: Heat shock factor protein 1 (Homo sapiens) (UniProt Q00613); experiment: ATG_HSE_CIS: Attagene CIS-FACTORIAL HepG2 Assay for human Heat Shock Transcription Factor 1 (HSE) (AID 2282953); conditions: HepG2 HSE cis-reporter, Attagene RNA transcription; actives raise or lower the signal
Outline: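 Endogenous transcription factor activity captured via cis-promoter reporter units transfected into HepG2; treatment lasted 24 h. Fluorescence intensity of reporter fragments analysed with bidirectional curve fitting, DMSO baseline.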

[6] = ATG_MRE_CIS: Attagene CIS-FACTORIAL HepG2 Assay for human Metal Responsive Element (MRE) (AID 2282954); conditions: HepG2 MRE cis-reporter transcription, Attagene multiplex; actives raise or lower the signal
Outline: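 HepG2 cells transiently transfected with multiple cis-element reporter units measure endogenous MTF1-driven transcription. After 24 h compound exposure, reporter mRNA is quantified by RT-PCR with 6-FAM labelling, HpaI digestion and capillary electrophoresis; bidirectional fits versus DMSO.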

[7] = ATG_PBREM_CIS: Attagene CIS-FACTORIAL HepG2 Assay for human Phenobarbital-responsive Enhancer Module (PBREM) (AID 2282955); conditions: HepG2 PBREM cis-reporter, Attagene multiplexed transcription; actives raise or lower the signal
Outline: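 HepG2 cells transiently transfected with multiple cis-regulated reporter transcription units; endogenous factor activity at the PBREM element measured as reporter mRNA 24 h after dosing, via RT-PCR and capillary electrophoresis of fluorescent fragments; bidirectional fitting versus DMSO.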

[8] = molecular target: Paired box protein Pax-6 (Homo sapiens) (UniProt P26367); experiment: ATG_Pax6_CIS: Attagene CIS-FACTORIAL HepG2 Assay for human Paired Box 6 (PAX6) (AID 2282956); conditions: HepG2 CIS-FACTORIAL PAX6 reporter transcription, RNA readout; actives raise or lower the signal
Outline: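 Transient MRTU transfection of HepG2 → compound exposure 24 h → TriZol RNA, oligo(dT) RT → PCR, 6-FAM primer extension, HpaI cut → capillary electrophoresis; activity fitted both directions against DMSO.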

[9] = ATG_PXRE_CIS: Attagene CIS-FACTORIAL HepG2 Assay for human Pregnane X Receptor Element (PXRE) (AID 2282957); conditions: HepG2 Attagene CIS-FACTORIAL PXRE reporter, mRNA; actives raise or lower the signal
Outline: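 Multiplexed cis-reporter assay in transiently transfected human HepG2 cells; 24 h chemical exposure. Reporter transcripts quantified by RT-PCR with fluorescent labeling and capillary electrophoresis.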

[10] = ATG_PPRE_CIS: Attagene CIS-FACTORIAL HepG2 Assay for human Peroxisome Proliferator-activated Response Element (PPRE) (AID 2282958); conditions: HepG2 PPRE cis-element reporter, Attagene transcription factor profiling; actives raise or lower the signal
Outline: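 HepG2 cells transiently transfected with multiplexed cis-element reporter units measure endogenous transcription factor activity. After 24 h compound exposure, reporter mRNA is quantified by RT-PCR, 6-FAM labeling, HpaI digestion and capillary electrophoresis; bidirectional fits are made against DMSO baseline.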

Sequence of Hypoxia-inducible factor 1-alpha (Homo sapiens) (Q16665 whole entry, looked up): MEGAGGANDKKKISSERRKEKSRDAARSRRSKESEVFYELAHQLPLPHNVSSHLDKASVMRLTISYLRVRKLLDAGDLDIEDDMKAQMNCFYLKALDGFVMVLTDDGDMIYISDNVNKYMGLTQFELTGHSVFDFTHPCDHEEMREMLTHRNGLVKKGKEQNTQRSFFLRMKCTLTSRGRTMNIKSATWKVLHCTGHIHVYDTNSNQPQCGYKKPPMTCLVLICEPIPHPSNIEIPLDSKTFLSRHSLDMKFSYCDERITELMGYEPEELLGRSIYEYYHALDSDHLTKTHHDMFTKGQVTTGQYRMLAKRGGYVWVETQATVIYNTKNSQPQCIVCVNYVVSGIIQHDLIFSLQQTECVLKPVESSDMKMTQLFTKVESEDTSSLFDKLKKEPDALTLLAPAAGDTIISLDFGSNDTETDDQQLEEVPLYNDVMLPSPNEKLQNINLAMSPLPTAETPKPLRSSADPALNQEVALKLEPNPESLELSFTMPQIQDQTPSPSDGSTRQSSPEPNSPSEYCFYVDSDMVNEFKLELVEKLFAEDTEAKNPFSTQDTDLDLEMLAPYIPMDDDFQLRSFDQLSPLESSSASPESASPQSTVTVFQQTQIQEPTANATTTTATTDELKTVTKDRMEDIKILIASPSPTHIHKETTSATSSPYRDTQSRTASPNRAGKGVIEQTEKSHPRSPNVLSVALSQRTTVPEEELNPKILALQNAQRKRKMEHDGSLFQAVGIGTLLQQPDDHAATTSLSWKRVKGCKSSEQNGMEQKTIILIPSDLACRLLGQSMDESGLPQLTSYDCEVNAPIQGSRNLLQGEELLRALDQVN
Sequence of Paired box protein Pax-6 (Homo sapiens) (P26367 whole entry, looked up): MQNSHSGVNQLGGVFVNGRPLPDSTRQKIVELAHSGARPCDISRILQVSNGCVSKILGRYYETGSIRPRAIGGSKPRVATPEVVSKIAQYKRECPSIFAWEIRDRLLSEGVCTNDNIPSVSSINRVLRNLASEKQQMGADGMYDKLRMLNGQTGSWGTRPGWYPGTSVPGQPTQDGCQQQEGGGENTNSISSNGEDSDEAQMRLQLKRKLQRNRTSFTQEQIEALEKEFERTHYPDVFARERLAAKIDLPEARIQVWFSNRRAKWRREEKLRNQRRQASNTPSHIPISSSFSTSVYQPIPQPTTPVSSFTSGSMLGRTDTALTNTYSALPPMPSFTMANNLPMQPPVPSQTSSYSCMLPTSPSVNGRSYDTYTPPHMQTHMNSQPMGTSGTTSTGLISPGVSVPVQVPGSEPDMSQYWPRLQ
Sequence of Hepatocyte nuclear factor 6 (Homo sapiens) (Q9UBC0 whole entry, looked up): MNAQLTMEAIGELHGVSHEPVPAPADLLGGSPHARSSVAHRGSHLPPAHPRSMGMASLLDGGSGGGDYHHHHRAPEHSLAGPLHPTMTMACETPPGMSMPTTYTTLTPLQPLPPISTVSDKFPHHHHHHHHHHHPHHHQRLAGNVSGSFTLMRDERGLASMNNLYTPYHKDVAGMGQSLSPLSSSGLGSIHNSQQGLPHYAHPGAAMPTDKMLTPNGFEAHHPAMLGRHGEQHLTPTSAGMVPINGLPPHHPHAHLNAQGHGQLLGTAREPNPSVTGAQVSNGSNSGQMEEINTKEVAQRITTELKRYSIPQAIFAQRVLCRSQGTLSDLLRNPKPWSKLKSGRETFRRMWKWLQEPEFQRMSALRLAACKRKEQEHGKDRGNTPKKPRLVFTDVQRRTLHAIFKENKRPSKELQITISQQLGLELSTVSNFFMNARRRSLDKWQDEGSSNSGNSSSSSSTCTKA
Sequence of Heat shock factor protein 1 (Homo sapiens) (Q00613 whole entry, looked up, the tested form may be a part): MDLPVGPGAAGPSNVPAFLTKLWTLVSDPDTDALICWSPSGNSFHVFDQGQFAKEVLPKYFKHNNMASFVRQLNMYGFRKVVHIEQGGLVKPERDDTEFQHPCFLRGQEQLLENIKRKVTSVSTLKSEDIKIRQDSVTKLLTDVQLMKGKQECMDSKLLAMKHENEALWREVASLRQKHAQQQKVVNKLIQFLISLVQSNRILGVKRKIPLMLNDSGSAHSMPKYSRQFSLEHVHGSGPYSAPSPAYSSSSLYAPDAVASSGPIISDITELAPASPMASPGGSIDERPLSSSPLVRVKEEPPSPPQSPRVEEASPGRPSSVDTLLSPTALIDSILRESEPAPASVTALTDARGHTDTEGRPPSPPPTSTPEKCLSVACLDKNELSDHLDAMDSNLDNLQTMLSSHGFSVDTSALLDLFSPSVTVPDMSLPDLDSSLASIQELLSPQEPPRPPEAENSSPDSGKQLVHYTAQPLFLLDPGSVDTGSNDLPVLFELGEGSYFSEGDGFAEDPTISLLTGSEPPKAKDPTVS

Row | Compound | outcome [1] | outcome [2] | outcome [3] | outcome [4] | outcome [5] | outcome [6] | outcome [7] | outcome [8] | outcome [9] | outcome [10] | AC50 [9] | AC50 [10] | AC50 [3] | AC50 [6] | AC50 [8] | AC50 [4] | AC50 [5] | AC50 [7]
1 | CCCCCCc1ccc(N)cc1 | inactive | inactive | inactive | inactive | inactive | inactive | inactive | inactive | inactive | inactive |  |  |  |  |  |  |  | 
2 | O=C(C=C(O)C(F)(F)F)C(F)(F)F | inactive | inactive | inactive | inactive | inactive | inactive | inactive | inactive |  | inactive | 99 µM (active) |  |  |  |  |  |  | 
3 | CC1CNCC(C)O1 (stereo not given) | inactive | inactive | inactive | inactive | inactive | inactive | inactive | inactive | inactive | inactive |  |  |  |  |  |  |  | 
4 | C[N+](C)(CCCNS(=O)(=O)CCC(F)(F)C(F)(F)C(F)(F)C(F)(F)C(F)(F)C(F)(F)F)CC(=O)[O-] | inactive | inactive | inactive | inactive | inactive | inactive | inactive | inactive |  | inactive | 0.00267 µM (active) |  |  |  |  |  |  | 
5 | O=C1C=CC(=O)N1c1cccc(N2C(=O)C=CC2=O)c1 | inactive | inactive | inactive | inactive | inactive | inactive | inactive | inactive | inactive | inactive |  |  |  |  |  |  |  | 
6 | CC(=O)CC(C)C | inactive | inactive | inactive | inactive | inactive | inactive | inactive | inactive | inactive | inactive |  |  |  |  |  |  |  | 
7 | O=C1c2ccccc2C(=O)c2c(O)c(O)cc(O)c21 | inactive | inactive | inactive | inactive | inactive | inactive | inactive | inactive |  | inactive | 26.6 µM (active) |  |  |  |  |  |  | 
8 | CCCCCCCCC1CCC(=O)O1 (stereo not given) | inactive | inactive | inactive | inactive | inactive | inactive | inactive | inactive | inactive | inactive |  |  |  |  |  |  |  | 
9 | CCN(CC)CC | inactive | inactive | inactive | inactive | inactive | inactive | inactive | inactive | inactive | inactive |  |  |  |  |  |  |  | 
10 | COc1ccc(C#N)cc1 | inactive | inactive | inactive | inactive | inactive | inactive | inactive | inactive | inactive | inactive |  |  |  |  |  |  |  | 
11 | CCOC=O | inactive | inactive | inactive | inactive | inactive | inactive | inactive | inactive | inactive | inactive |  |  |  |  |  |  |  | 
12 | CCC(C)c1ccccc1O (stereo not given) | inactive | inactive | inactive | inactive | inactive | inactive | inactive | inactive |  | inactive |  |  |  |  |  |  |  | 
13 | Oc1c(Cl)ccc(Cl)c1Cl | inactive | inactive | inactive | inactive | inactive | inactive | inactive | inactive |  |  | 49.8 µM (active) | 40.4 µM (active) |  |  |  |  |  | 
14 | N=C(N)c1ccc(OCCCCCOc2ccc(C(=N)N)cc2)cc1 | inactive | inactive |  | inactive | inactive |  |  |  |  | inactive | 57.2 µM (active) |  | 113 µM (active) | 65.2 µM (active) | 101 µM (active) |  |  | 
15 | Clc1ccc(Nc2nnc(Cc3ccncc3)c3ccccc23)cc1 | inactive | inactive |  |  |  |  |  |  |  | inactive | 1.45 µM (active) |  | 15.8 µM (active) | 27.6 µM (active) | 27 µM (active) | 17.9 µM (active) | 75.2 µM (active) | 8.51 µM (active)
16 | O=C(c1cc(O)c(O)c(O)c1)c1ccc(O)c(O)c1O | inactive | inactive |  | inactive | inactive | inactive | inactive | inactive | inactive | inactive |  |  | 53.5 µM (active) |  |  |  |  | 
17 | O=C1Cc2ccccc2N1c1c(Cl)cccc1Cl | inactive | inactive |  | inactive |  |  |  | inactive |  | inactive | 0.484 µM (active) |  | 75.3 µM (active) | 91.5 µM (active) |  |  | 130 µM (active) | 1.23 µM (active)
18 | O=C(NO)c1ccccc1 | inactive | inactive | inactive | inactive | inactive | inactive |  | inactive |  |  |  |  |  |  |  |  |  | 
19 | CCCCC(CC)C(=O)O (stereo not given) | inactive | inactive | inactive | inactive | inactive | inactive |  | inactive | inactive | inactive |  |  |  |  |  |  |  | 
20 | CC(O)COc1ccccc1 (stereo not given) | inactive | inactive | inactive | inactive | inactive | inactive | inactive | inactive |  | inactive |  |  |  |  |  |  |  | 
21 | CCCCCCCCCCCC | inactive | inactive | inactive | inactive | inactive | inactive |  | inactive | inactive |  | 4.16 µM (active) |  |  |  |  |  |  | 
22 | C=CC(=O)OCCC(F)(F)C(F)(F)C(F)(F)C(F)(F)C(F)(F)C(F)(F)F | inactive | inactive | inactive | inactive | inactive | inactive | inactive | inactive | inactive | inactive |  |  |  |  |  |  |  | 
23 | FC(F)(F)C(F)(F)C(F)(F)C(F)(F)I | inactive | inactive | inactive | inactive | inactive | inactive | inactive | inactive |  | inactive |  |  |  |  |  |  |  | 
24 | CCOC(=O)CN[C@@H](C(=O)N1CC[C@H]1C(=O)NCc1ccc(/C(N)=N/O)cc1)C1CCCCC1 | inactive | inactive | inactive | inactive | inactive | inactive | inactive | inactive |  | inactive |  |  |  |  |  |  |  | 
